High-throughput results deposited in PubChem by National Center for Advancing Translational Sciences (NCATS).
The list is not random: actives were taken first. Their share in the collection is about 10%.
RORgamma inh: qHTS for inhibitors of ROR gamma transcriptional activity. Potency, µM (top dose mostly 53.6 µM), for inactives: top-dose activity change, negative = inhibition, hits mostly inhibitors. Nuclear receptor ROR-gamma (Mus musculus), P51450. Drosophila S2 Gal4-RORgamma UAS-luciferase reporter, 20 h. AID 2551, 2010. 5.4% of 310,000 active; also: % is scaled to controls: 0 for no effect and ±100 for the full control effect; nearly all actives have a fitted effect of over 60% in size
Target sequence (P51450 whole entry, looked up, the tested form may be a part): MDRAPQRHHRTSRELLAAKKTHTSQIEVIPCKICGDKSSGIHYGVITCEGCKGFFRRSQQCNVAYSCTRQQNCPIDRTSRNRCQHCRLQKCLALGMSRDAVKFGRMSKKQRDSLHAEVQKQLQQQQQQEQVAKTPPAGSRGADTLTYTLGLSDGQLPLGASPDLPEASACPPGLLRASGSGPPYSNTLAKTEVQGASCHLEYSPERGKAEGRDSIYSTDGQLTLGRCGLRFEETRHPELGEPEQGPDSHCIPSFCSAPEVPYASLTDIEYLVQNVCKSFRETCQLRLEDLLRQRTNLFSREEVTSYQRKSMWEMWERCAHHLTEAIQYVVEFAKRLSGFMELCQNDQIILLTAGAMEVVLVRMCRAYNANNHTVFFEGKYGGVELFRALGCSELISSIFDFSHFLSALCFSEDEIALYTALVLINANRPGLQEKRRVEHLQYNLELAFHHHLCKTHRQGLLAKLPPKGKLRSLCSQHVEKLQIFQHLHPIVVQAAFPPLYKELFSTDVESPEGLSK
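A Gal4/UAS one-hybrid system in insect cells: metallothionein-promoter Gal4–ROR gamma fusion plus Photinus luciferase reporter. Copper sulfate 700 uM final, 20 hr ambient incubation, luminescent detection after 10 min with reagent.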
VP16 counter: VP16 counterscreen qHTS for inhibitors of ROR gamma transcriptional activity | Drosophila S2 Gal4-VP16 UAS-luciferase, luminescence, 20 h | Potency, µM (series often up to 53.6 µM), inactives show at the highest dose activity, negative = inhibition, hits mostly inhibitors | 3.5% of 310,000 active | AID 2546, 2010;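 also: Gal4-VP16 expression switched on by copper sulfate through the metallothionein promoter; % is scaled to controls: 0 for no effect and ±100 for the full control effect; nearly all actives have a fitted effect of over 50% in size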
MCF10A rerep: A quantitative high throughput screen for small molecules that induce DNA re-replication in MCF 10a normal breast cells; MCF 10A DNA re-replication, Hoechst nuclear intensity, 48 h; Potency, µM (titrated, usually from 46.1 µM), for the others: top-dose activity, positive = re-replication, most hits filed as activators; 2.9% of 350,000 active; AID 624296, 2012; also: % of control where 0% means no effect; nearly all actives have a fitted effect of over 50% in size
ELG1 DNA repair: qHTS screen for small molecules that inhibit ELG1-dependent DNA repair in human embryonic kidney (HEK293T) cells expressing luciferase-tagged ELG1; HEK293T ELG1-luciferase reporter, luminescence, 16 h; DNA damage induced by 5-fluorouridine; Potency, µM (top dose mostly 46.1 µM), without a hit: at the highest dose activity change, negative = inhibition, hits mostly inhibitors; 2.3% of 330,000 active; AID 504467, 2011; also: % is scaled to controls: 0 for no effect and ±100 for the full control effect; nearly all actives have a fitted effect of over 55% in size
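HEK293T cells expressing luciferase-tagged ELG1 (2,000/well) received 5-Fluorouridine plus compound or DMSO for 16 hr at 37 °C. Luciferase was read by ONE-Glo luminescence after 30 min at room temperature.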
SW480 rerep: A quantitative high throughput screen for small molecules that induce DNA re-replication in SW480 colon adenocarcinoma cells; Potency, µM (doses to about 46.1 µM), for inactives: top-dose re-replication activation, most hits filed as activators; 1.8% of 340,000 active; SW480 DNA re-replication, Hoechst DNA content imaging, 48 h; also: % of control where 0% means no effect; nearly all actives have a fitted effect of over 55% in size
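Cells (250 per well) received 23 nL compound or DMSO by pin tool and were kept 48 hr at 37 C, 5% CO2. Nuclei were then stained with Hoechst for 40 min and scanned for DNA content.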
Starred values were filed as active, the others as inactive; ? = inconclusive; nt = no result given; [ ] = remark or other dose. Calls follow the shape of the dose curve; as a rule, active = well fitted curve in the direction sought with a large enough effect; inconclusive = small, poorly fitted or top-dose-only effect, or another doubt; inactive = no such curve, though single readings can be large; an effect the other way counts as inactive or inconclusive. Potency is read from the fitted curve at half-maximal effect.

SMILES	RORgamma inh	VP16 counter	MCF10A rerep	ELG1 DNA repair	SW480 rerep
Cc1nn(-c2cc(C(F)(F)F)ccc2Cl)c2nc(C(Cl)(Cl)Cl)[nH]c(=O)c12	88%	-3%	?	21µM*	7%
COc1ccc(/C=N\Nc2ncc(F)c(N3CCOCC3)n2)cc1OC	-28%	0%	8%	18µM*	-2%
O=C(NCCc1nc2ccccc2[nH]1)c1cc([N+](=O)[O-])cc([N+](=O)[O-])c1	?	-17%	-59%	0%	-4%
Cc1nn(-c2ccccc2)c2sc(C(=O)NNC(=O)COc3cccc4ccccc34)cc12	8.9µM*	?	23µM*	-12%	?
N#CCCn1cc(/C=N/O)c(-c2ccc(F)cc2)n1	-14%	-6%	-1%	-6%	1%
CCCn1c(SCC(=O)Nc2ccccc2N2CCCCC2)nc2c1c(=O)n(C)c(=O)n2C	-13%	-6%	3%	7.3µM*	5%
CCOc1cc(/C=N/Nc2nc(Nc3ccccc3)nc(N3CCCCC3)n2)ccc1OCC(=O)O	4.5µM*	?	17%	12%	0%
Cc1nn(Cc2cccc(C(=O)N3N=C(C(F)F)CC3(O)C(F)F)c2)c(C)c1[N+](=O)[O-] (stereo unspecified)	?	-25%	?	?	-4%
COc1ccc(-c2cc(NCCc3ccncc3)n3ncnc3n2)cc1	4%	?	3%	-9%	4%[9.22 µM]
COC(=O)C1C(=O)C=C(Nc2ccc(F)cc2)CC1c1ccc(OC)cc1 (stereo unspecified)	?	11%	2%	?	-5%
COCCN1C(=O)/C(=C/c2ccc(Oc3ccc([N+](=O)[O-])cn3)c(OC)c2)SC1=Nc1ccccc1	-38%	0%	13%	2.6µM*	1%
COc1ccc(N=Nc2n(C)c3ccccc3[n+]2C)cc1	1.1µM*	2µM*	nt	?	nt
C=CCn1c(SCCN)nnc1-c1cccc(S(=O)(=O)N2CCOCC2)c1	nt	nt	2%	nt	6%
Cc1cc(C)n(-c2nc3ccccc3c(=O)n2OCC(C)C)n1	?	2%	-9%	6%	-2%
COc1ccc(-n2c(C)cc(/C=N/Nc3nc(N4CCOCC4)nc(N4CCOCC4)n3)c2C)cc1	-32%	-2%	17%	8.2µM*	12%
CCOC(=O)c1cc(-c2ccccc2)n(CCC(=O)N2CCN(c3ccccn3)CC2)c1C	26%	-4%	5%	23µM*	1%
C=C1CC2(OC1=O)c1ccccc1CCc1ccccc12	nt	nt	2.9µM*	nt	4.1µM*
O=C(Nc1ccc(F)cc1)OCCOc1ccc(Br)cc1	-11%	-16%	30%	-16%	-3%
COc1cccc(NC(=S)NC(=O)Cc2ccc(Cl)cc2)c1	7.1µM*	7.1µM*	1%	-5%	6%
COc1ccc2nc(NC(=O)c3ccccc3F)sc2c1	?	?	17%	?	15%
Cn1c(=O)c2c(nc(N3CCCC3)n2CC(O)CO)n(C)c1=O (stereo unspecified)	-8%	2%	5%	6%	0%
O=C(Nc1nnc(CCS(=O)(=O)c2ccc(Br)cc2)s1)c1ccc([N+](=O)[O-])cc1	9%	-4%	0%	18%	-3%
COc1cc(NC(=S)N2CCC(C(O)(c3ccccc3)c3ccccc3)CC2)cc(OC)c1	14µM*	?	?	-3%	2%
CCN(CC)C(=O)CSc1nc(-c2cccs2)cc(-c2cccs2)c1C#N	7%	-2%	?	16µM*	0%
